Data published in PubChem BioAssay (NCI).
Compounds without any hit were thinned out: in the full panel of roughly 83,000, 20% have a hit.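 Each cell line was grown in a 96-well plate and treated with one concentration of compound for 48 hours. Values below 10 were considered active.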 A number with no mark means an inactive call. Calls of active or inactive are those of the source.

Legend:
Assay in all cases: NCI-60 one-dose screen, 48 h (100 = growth as untreated, 0 = no growth, -100 = all killed)
Conditions in all cases: 10 µM unless noted
[1] = tested on: DU-145 prostate
[2] = tested on: K-562 leukemia
[3] = tested on: MALME-3M melanoma
[4] = tested on: MDA-MB-231 breast
[5] = tested on: RXF 393 renal
[6] = tested on: SF-268 CNS
[7] = tested on: SF-295 CNS
[8] = tested on: SF-539 CNS
[9] = tested on: UACC-257 melanoma
[10] = tested on: M14 melanoma

Row | Compound | growth [1] | growth [2] | growth [3] | growth [4] | growth [5] | growth [6] | growth [7] | growth [8] | growth [9] | growth [10]
1 | O=C(NCc1ccc(Cn2c(=O)sn(-c3ccccc3)c2=O)cc1)OCc1ccc2cccc(O)c2n1 | -91.7% (active) | -9.02% (active) | -68.7% (active) | -45.7% (active) | -94.3% (active) | -46.2% (active) | 50.2% | -91.7% (active) | -25% (active) | -64.2% (active)
2 | C=CCn1cc(-c2nc3ccccc3s2)c2cc(-c3ccc4c5c(cccc35)C(=O)N(CCO)C4=O)ccc21 | 107% | 90.8% | 119% | 85.2% | 100% | 90.5% | 91.2% | 104% | 107% | 106%
3 | C=CCN=c1sc(-c2ccc3ccccc3c2)cn1NC(=O)c1cc2ccc1CCc1ccc(cc1)CC2 | 75% | 35% | 76.7% | 92.9% | 74.1% | 62.3% | 46% | 77.9% | 48.7% | 75.6%
4 | Cc1nn(-c2ccc([N+](=O)[O-])cc2)c2ncnc(N/N=C/c3ccccc3O)c12 | 20.7% | 11.2% | 2.12% (active) | 29% | 15.7% | 9.25% (active) | 12.6% | 7.49% (active) | 13.2% | -17.7% (active)
5 | O=S(=O)(Nc1cc(F)cc(F)c1)c1ccc(-c2cnc(C3CC3)o2)cc1 | 70.4% | 9.67% (active) | 50.1% | 58.2% | 46.6% | 56.7% | 20.9% | 29.2% | 62.7% | 16.5%
6 | Cc1ccc(C(=O)c2ccc(CC(=O)N/N=C/c3cccc(O)c3O)n2C)cc1 | 49.3% | 30.4% | 58.7% | 45.3% | 29.7% | 37.2% | 83.5% | 33.8% | 89.7% | 28.5%
7 | CCCc1cc(=O)oc2c(C(=O)CC(C)C)c(O)c(CC=C(C)C)c(O)c12 | 31.3% | 14.3% | -6.82% (active) | -15.9% (active) | 27.3% | 26.5% | 17.8% | 42.2% | 22.7% | 33.6%
8 | c1cc(OCCCCCOc2cccc(-c3nc4ccccc4[nH]3)c2)cc(-c2nc3ccccc3[nH]2)c1 | 33.2% | 9.81% (active) | -13.6% (active) | 19.6% | 6.51% (active) | 61.3% | 8.95% (active) | 28.3% | 22.9% | 20.1%
9 | COC(=O)/C(CCC=C(C)C)=C1\[C@@H](OC(C)=O)C[C@@]2(C)[C@H]1C/C(=N/O)[C@H]1[C@@]3(C)CC/C(=N\O)[C@@H](C)[C@@H]3CC[C@@]12C | 106% | 83.6% | 119% | 86.5% | 104% | 89.1% | 101% | 89.4% | 118% | 98.6%
10 | COC1C(O)CC(OC2CC(OC3CC(O[C@@H]4C(=O)c5c(cc6cc(OC7CC(OC8CC(O)C(O)C(C)O8)C(O)C(C)O7)c(C)c(O)c6c5O)CC4[C@H](OC)C(=O)C(C)=O)OC(C)C3O)OC(C)C2O)OC1C (stereo not given in full) | 10.4% | 2.1% (active) | -30.6% (active) | 6.75% (active) | -56.3% (active) | 2.33% (active) | 0.867% (active) | -20.8% (active) | -23.4% (active) | -34.4% (active)
11 | COc1cc2c(c(OC)c1OC)C(=O)CC(c1cccc(C(=O)Nc3ccccc3Br)c1)O2 (stereo not given) | 83.7% | 74.1% | 99.6% | 91.1% | 110% | 73.8% | 98.1% | 90.4% | 92.7% | 91.1%
12 | COc1ccc(-c2cc(-c3cn(-c4cccc(Cl)c4)nc3-c3ccc(OC)cc3)on2)cc1 | 113% | 84.7% | 127% | 80.9% | 102% | 108% | 108% | 112% | 112% | 101%
13 | O=C(Nc1ccccc1O)c1ccc(CNc2ccnc(C(F)(F)F)c2)cc1 | 59% | 18.2% | 22% | 62.9% | 80.6% | 54.8% | 36% | 39.1% | 46.4% | 34%
14 | Cc1cccc(NC(=O)Cn2cc(CN3CCN(c4ccnc5cc(Cl)ccc45)CC3)nn2)c1 | 106% | 71.6% | 92.5% | 78.2% | 90.7% | 81.8% | 93.7% | 93.4% | 105% | 92.5%
15 | Cc1[nH]n(-c2cccc(Cl)c2)c(=O)c1/C=C1\C=c2ccccc2=CC1=O | 35.4% | 99.1% | 59% | 4.08% (active) | -76.9% (active) | 47.2% | 25.6% | 72.3% | 80% | 18.2%
16 | Fc1cccc(-c2nc(-c3c[nH]c4ncccc34)cs2)c1 | 63.8% [100 µM] | 94% [100 µM] | 0.186% [100 µM] (active) | 44.6% [100 µM] | 51.7% [100 µM] | 45.5% [100 µM] | 17.2% [100 µM] | 56.1% [100 µM] | 99.3% [100 µM] | 22.2% [100 µM]
17 | O=C(C1=Cc2cc3ccccc3n2Cc2cnnn21)c1ccc(F)cc1 | 97.7% | 87.4% | 101% | 105% | 103% | 100% | 97.8% | 101% | 107% | 107%
18 | Cc1cn(C)cn1 | 107% | 106% | 96.1% | 112% | 117% | 106% | 105% | 110% | 90.2% | 103%
19 | O=C(Cc1ccc(/C=C/C(=O)c2ncc[nH]2)cc1)Nc1cc(F)c(F)c(F)c1 | 18.7% | 18.3% | 93.7% | 41.4% | 13.1% | 58.3% | 77.3% | 5.66% (active) | 99.9% | 85.2%
20 | O=S(=O)(Nc1ccc2ccccc2c1)c1ccc(-c2cnc(C3CC3)o2)cc1 | 18% | 10.4% | 50.3% | 52.4% | 2.78% (active) | 53.5% | 34.2% | 6.39% (active) | 44.5% | 19.4%
21 | C=CC(=O)Nc1cccc(Oc2nccc(Nc3nnc(-c4ccc(Br)cc4)s3)n2)c1 | 103% | 92.6% | 112% | 88.2% | 101% | 93.6% | 96% | 99.7% | 105% | 116%
22 | COC(=O)[C@@]12CC=C(C)[C@]3(C[C@H](c4ccoc4)OC3=O)[C@H]1C=C[C@@H](O)[C@@]2(O)C(=O)OC | 98.3% | 94.1% | 104% | 110% | 114% | 98.1% | 96.4% | 98.7% | 82.1% | 101%
23 | CNCCCNc1nc2ccccc2c2c(=O)c3cc(Cl)ccc3sc12 | -8.94% (active) | -70.1% (active) | 17.6% | -58.8% (active) | 61.1% | 53.8% | 62.6% | 70.8% | 92.8% | -57.2% (active)
24 | COc1cc(-c2nccc3[nH]c(-c4cccc5[nH]ccc45)nc23)cc(OC)c1OC | 22.7% | 8.35% (active) | 56% | 19.7% | 50.8% | 34.2% | 21% | 3.35% (active) | 58.7% | 20.6%
25 | O=c1cc(CP(=O)(O)O)c2cc(O)c(-c3ccccc3)cc2o1 | 105% | 105% | 103% | 111% | 105% | 99% | 101% | 104% | 101% | 97.6%
26 | Cc1nc2sc(C(=O)Nc3ccccn3)c(N)c2cc1C(C)O (stereo not given) | 103% | 31.1% | 97.9% | 59.1% | 71.2% | 83.6% | 65.1% | 59.8% | 81.6% | 49.3%
